Assay outcomes from PubChem BioAssay.
RAM inhibit – yeast RAM network inhibition; S. cerevisiae dse1pr::URA3 reporter, 5-FOA growth OD615, 2 d; analog-sensitive cbk1-as2 kinase mutant strain; inhibition, % at 50 µM; actives 1.8% (n = 190,000); AID 868;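 active = inhibition above a set limit, 3 SD over mean compound inhibition, cut at about 8.4% in these data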;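 note: inhibition rescues growth on 5-FOA so higher OD means more RAM inhibition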
Cl transport mod – KCC2 (human) Cl- transport modulation | B-score of Tl+ flux slope (higher = more flux/activation; lower = inhibition) at 10 µM | actives 2.2% (n = 190,000) | Q9H2X9 | KCC2 cells, thallium flux FluoZin-2 fluorescence | AID 1456;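 active = thallium flux slope and its plate-corrected score both differing from the plate sample mean at a set confidence after two filtering rounds, in either direction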;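 note: slope of fluorescence scaled to starting intensity during 10 to 20 s after thallium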
S1P4 antagonist – antagonists of human S1P4 receptor; S1P4-expressing cells, antagonist mode, reporter read-out; O95977; actives 0.26% (n = 220,000); AID 1510; inhibition, % at 4.98 µM; in the data active = inhibition above about 29%
ROMK primary – human ROMK K+ channel modulation, primary screen; P48048; Tet-inducible ROMK, thallium flux fluorescence; actives lie on both sides; B-score at 10 µM; actives 2% (n = 130,000); AID 1918;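 active = signal ratio slope over the read window, or its plate-corrected B-score, at least 3 SD from the plate mean, either direction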;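 note: B-score of the F/F0 ratio slope over 7 to 12 s after thallium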
Target sequence (P48048 whole entry, looked up): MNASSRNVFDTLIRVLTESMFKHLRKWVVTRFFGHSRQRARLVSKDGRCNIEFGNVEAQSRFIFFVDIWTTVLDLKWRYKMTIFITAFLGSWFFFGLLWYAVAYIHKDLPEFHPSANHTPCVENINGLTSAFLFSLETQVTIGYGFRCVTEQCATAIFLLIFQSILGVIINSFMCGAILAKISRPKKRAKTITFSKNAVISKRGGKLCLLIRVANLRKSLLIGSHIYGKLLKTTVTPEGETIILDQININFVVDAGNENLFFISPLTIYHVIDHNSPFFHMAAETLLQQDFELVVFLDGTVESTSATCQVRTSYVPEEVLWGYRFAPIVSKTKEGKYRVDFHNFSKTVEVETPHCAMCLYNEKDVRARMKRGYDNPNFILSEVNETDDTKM
S1P3 antag – blocks the human S1P3 receptor. inhibition, % at 4.98 µM. CHO S1P3 NFAT-BLA reporter, FRET fluorescence, antagonist mode. Q99500. actives 0.27% (n = 170,000);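 active = inhibition above the plate cutoff, the mean inhibition of test wells on that plate plus 3 SD, cut at about 28% in these data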;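 note: cells challenged with S1P at its EC80 of 0.8 µM; blue over green emission ratio from cleaved BLA substrate after 4 h stimulation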
Target sequence (Q99500 whole entry, looked up): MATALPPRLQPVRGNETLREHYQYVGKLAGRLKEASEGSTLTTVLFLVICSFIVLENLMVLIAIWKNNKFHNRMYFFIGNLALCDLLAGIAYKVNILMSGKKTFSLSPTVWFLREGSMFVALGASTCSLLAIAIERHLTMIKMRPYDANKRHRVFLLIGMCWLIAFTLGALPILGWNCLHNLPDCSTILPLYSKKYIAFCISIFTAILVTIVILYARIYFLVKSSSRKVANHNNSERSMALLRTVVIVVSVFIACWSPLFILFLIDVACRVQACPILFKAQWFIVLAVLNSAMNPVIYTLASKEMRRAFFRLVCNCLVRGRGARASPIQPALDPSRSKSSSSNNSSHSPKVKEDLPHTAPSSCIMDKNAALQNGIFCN
S1P4 agonist – human S1P4 receptor agonism | S1P4-expressing cell line, agonist reporter assay | activation, % at 4.98 µM | actives 0.35% (n = 220,000); in the data active = activation above about 11%
KCC2 secondary – KCC2 (human) modulation, secondary assay | shares compounds with Cl transport mod | HEK293-KCC2, thallium flux, FluoZin2 fluorescence; stronger effect = higher value | normalised thallium flux (F/F0 slope) at 10 µM | actives 15% (n = 3,700);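 active = thallium flux slope above the same plate's solvent-only control mean plus 3 SD; inconclusive = the two replicate wells disagree; inactive = no significant difference from solvent-only control wells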
KCC2 bumet counter – bumetanide-insensitive thallium flux in KCC2 cells with ouabain, counter-screen. shares compounds with Cl transport mod. HEK293-KCC2 + bumetanide/ouabain, thallium flux FluoZin2; stronger effect = higher value. normalized thallium flux at 10 µM. actives 49% (n = 3,700). AID 1714;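 active = thallium entry rate above the same plate's blocked-transporter control wells by more than 3 SD; inconclusive = the two repeat wells disagree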;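 note: raw slope of fluorescence over initial fluorescence between 10 and 20 s after thallium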
KCC2 sec2 – KCC2 (human) modulation, second secondary assay. shares compounds with Cl transport mod. HEK293-KCC2, thallium flux FluoZin2 fluorescence; actives lie on both sides; F/F0 rise rate, 10–20 s post-thallium. normalized thallium flux at 10 µM. actives 23% (n = 3,700);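 active = thallium flux slope more than 3 SD above or below the plate's solvent-only control mean, mostly below; inconclusive = the two repeat wells disagreed; inactive = no significant shift from solvent-only controls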
HEK counter1 – counter-screen for KCC2 modulators: effect in parental HEK293 cells; shares compounds with Cl transport mod; thallium flux FluoZin2, ouabain; baseline-ratio fluorescence slope, 10–20 s after thallium; thallium flux rate (normalised fluorescence) at 10 µM; actives 46% (n = 3,700); AID 1716;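 active = thallium flux rate significantly above the same plate's solvent-only control wells, beyond their mean plus 3 SD; inconclusive = the two replicate wells gave conflicting results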
KCC2 retest ouab – modulates human KCC2 on retest with ouabain | raw Tl+ flux slope (below DMSO = inhibition, above = activation) at 10 µM | shares compounds with Cl transport mod | actives 48% (n = 3,700) | HEK293-KCC2, thallium flux FluoZin2 fluorescence; bidirectional: low = inhibitor, high = activator | AID 1717;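 active = thallium flux slope beyond 3 SD from same-plate DMSO control mean in most replicates, usually higher, sometimes lower; inconclusive = repeat tests gave conflicting results; inactive = no significant difference from controls in most replicates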;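 note: slope of initial-normalized fluorescence between seconds 10 and 20 after thallium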
HEK293 Tl flux2 – counter-screen for KCC2 modulators: effect in parental HEK293 cells; thallium flux FluoZin-2 fluorescence slope; thallium flux slope at 10 µM; shares compounds with Cl transport mod; actives 33% (n = 3,700);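 active = thallium flux slope above the same plate's solvent-control mean plus 3 SD in both duplicate wells; inconclusive = duplicate wells that disagreed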;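 note: run without ouabain in cells lacking the KCC2 cotransporter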
Of the large screens only hits and unclear results are named; the others gave an inactive call (follow-up assays come after a bar, where shown). This is a sample that favours compounds with a hit; in the whole collection about 5.1% have one here.

Cc1sc2ncnc(SCC(=O)c3ccc(O)cc3O)c2c1C	Cl transport mod 102 (no result: RAM inhibit, ROMK primary) | KCC2 secondary 0.01 | KCC2 bumet counter 0.087 | KCC2 sec2 0.076 | HEK counter1 0.076 | KCC2 retest ouab 0.078 | HEK293 Tl flux2 0.055
CC(C)c1ccccc1-n1c(-c2cccnc2)n[nH]c1=S	none
O=C(c1cccc(Cl)c1)N1CCC(=O)N(C(COCc2ccccc2)Cc2ccccc2)CC1 (stereo unspecified)	none
O=C(NC1CCCCC1)C(c1cccs1)N(CCCN1CCOCC1)C(=O)c1ccc(-c2ccccc2)[nH]1 (stereo unspecified)	none
O=C(Nc1ccccc1O)c1cc(S(=O)(=O)N2CCOCC2)ccc1Cl	none (no result: ROMK primary)
CC(C(=O)N=c1sc2ccccc2n1C)N1C(=O)C2CC=CCC2C1=O (stereo unspecified)	none (no result: Cl transport mod, ROMK primary) | KCC2 secondary inactive | KCC2 bumet counter inconclusive | KCC2 sec2 inconclusive | HEK counter1 inactive | KCC2 retest ouab inconclusive | HEK293 Tl flux2 inactive
CCCCC(=O)Nc1cccc2c1C(=O)N(c1ccccc1)C2=O	none
CCCNC(=O)c1ccccc1NC(=O)COc1ccc(OC)cc1	Cl transport mod 6.5 (no result: S1P3 antag) | KCC2 secondary inactive | KCC2 bumet counter inconclusive | KCC2 sec2 inactive | HEK counter1 inactive | KCC2 retest ouab inactive | HEK293 Tl flux2 inactive
CC(C)(C)OC(=O)N[C@@H](Cc1ccccc1)C(=O)NCC1CCC(C(=O)O)CC1 (stereo partly specified)	none (no result: RAM inhibit, ROMK primary)
CCOC(=O)c1c2c([nH]c(=S)c1C#N)CCCC2	Cl transport mod 11 (no result: RAM inhibit, ROMK primary) | KCC2 secondary inactive | KCC2 bumet counter 0.011 | KCC2 sec2 inactive | HEK counter1 inconclusive | KCC2 retest ouab inconclusive | HEK293 Tl flux2 inactive
Cc1ccc2nc(C)c(C(=O)N/N=C/c3ccccc3[N+](=O)[O-])cc2c1	none
O=C1/C(=C/C=C/c2ccco2)SC(=S)N1NS(=O)(=O)c1ccccc1	Cl transport mod 6.8 (no result: RAM inhibit) | KCC2 secondary inactive | KCC2 bumet counter 0.014 | KCC2 sec2 inactive | HEK counter1 0.017 | KCC2 retest ouab inconclusive | HEK293 Tl flux2 0.018
CCCCCC(=O)NNC(=O)c1c(O)c2ccccc2n(CC)c1=O	Cl transport mod 3.46 | KCC2 secondary inactive | KCC2 bumet counter 0.0138 | KCC2 sec2 inactive | HEK counter1 0.0127 | KCC2 retest ouab inconclusive | HEK293 Tl flux2 0.0154
Cc1ccc(/C=N\Nc2cn[nH]c(=O)c2Cl)cc1	none (no result: Cl transport mod, S1P3 antag)
N#Cc1nc(Cc2ccccc2)oc1NCc1ccccc1Cl	Cl transport mod -2.9 (no result: ROMK primary) | KCC2 secondary inactive | KCC2 bumet counter inactive | KCC2 sec2 inactive | HEK counter1 0.0057 | KCC2 retest ouab 0.016 | HEK293 Tl flux2 inactive
CCC(C)N1CCNCC1 (stereo unspecified)	none
CCNC(=S)N/N=C(\C)c1cccc(OC)c1	none
CCCCOc1ccc(C2NC(=O)NC(C)=C2C(C)=O)cc1OCC (stereo unspecified)	none
Cc1ccc(C)c(N=Nc2ccc(O)c3ncccc23)c1	Cl transport mod 13 (no result: ROMK primary) | KCC2 secondary inconclusive | KCC2 bumet counter 0.012 | KCC2 sec2 inactive | HEK counter1 0.01 | KCC2 retest ouab 0.032 | HEK293 Tl flux2 inconclusive
Cc1ccc(C(=O)c2cc3ccccc3o2)cc1	none (no result: ROMK primary, S1P3 antag)
COc1ccc(Cl)cc1C(=O)NNC(=O)C1COc2ccccc2O1 (stereo unspecified)	Cl transport mod 39 | KCC2 secondary inactive | KCC2 bumet counter 0.0535 | KCC2 sec2 inactive | HEK counter1 0.0166 | KCC2 retest ouab 0.043 | HEK293 Tl flux2 0.0116
O=C(NC1(N2CCOCC2)CC1)c1ccc(Cl)cc1	none (no result: RAM inhibit, ROMK primary)
Cc1[nH]n(-c2ccccc2)c(=O)c1/C=N/N1C(=O)c2ccc3c4c(ccc(c24)C1=O)CC3	Cl transport mod 11 (no result: ROMK primary) | KCC2 secondary inconclusive | KCC2 bumet counter 0.021 | KCC2 sec2 inactive | HEK counter1 0.012 | KCC2 retest ouab inconclusive | HEK293 Tl flux2 inactive
c1ccc(CNc2ncnc3sc4c(c23)CCC4)nc1	Cl transport mod -4.2 (no result: ROMK primary, S1P3 antag) | KCC2 secondary inactive | KCC2 bumet counter inactive | KCC2 sec2 inactive | HEK counter1 0.0059 | KCC2 retest ouab inactive | HEK293 Tl flux2 inactive
Cc1cc(C)nc(NS(=O)(=O)c2ccc(NC(=S)NC(=O)c3cccnc3)cc2)n1	none
CCCOC(=O)Nc1c(C)cccc1C(C)C	none
Cc1[nH]n(-c2ccccc2)c(=O)c1/C=N/NC(=O)C(C)C	none
CCOc1ccc(C2=Nn3c(nnc3-c3ccccn3)SC2)cc1	none (no result: S1P3 antag) | KCC2 secondary inactive | KCC2 bumet counter inactive | KCC2 sec2 inactive | HEK counter1 inactive | KCC2 retest ouab inactive | HEK293 Tl flux2 inactive
O=C(NNc1nc(-c2ccc(F)cc2)cs1)c1ccccc1	Cl transport mod -4.24 | KCC2 secondary inactive | KCC2 bumet counter inactive | KCC2 sec2 0.0275 | HEK counter1 inactive | KCC2 retest ouab 0.0168 | HEK293 Tl flux2 inactive
COc1ccc(CCNC(=O)COC(=O)/C=C/c2ccc(OC)c(OC)c2)cc1	none (no result: ROMK primary)
Cc1nn(-c2ccccc2)c2sc(C(=O)O)cc12	none (no result: S1P3 antag)
CCNC(=S)N=Nc1c(O)[nH]c2ccc([N+](=O)[O-])cc12	Cl transport mod 5 | KCC2 secondary inactive | KCC2 bumet counter 0.022 | KCC2 sec2 inactive | HEK counter1 0.013 | KCC2 retest ouab inactive | HEK293 Tl flux2 inconclusive
CCN(CC)c1ccc(S(=O)(=O)N2CCOCC2)cc1NC(=O)CN1CCN(Cc2ccccc2)CC1	none (no result: RAM inhibit, ROMK primary)
CCOC(=O)c1cc(C#N)c(N2CCN(c3ccc(OC)cc3)CC2)[nH]c1=O	none
Cc1nc(N2CCOCC2)c2c3c(sc2n1)CCC3	Cl transport mod 13.5 | KCC2 secondary inactive | KCC2 bumet counter 0.0168 | KCC2 sec2 inactive | HEK counter1 0.0164 | KCC2 retest ouab 0.0318 | HEK293 Tl flux2 0.0112
